JMJD2A Tudor inh – JMJD2A Tudor domain (human) inhibition; AlphaScreen JMJD2A-Tudor / H3K4me3 peptide binding; Potency, µM (titrated, usually from 114 µM), most hits filed as inhibitors; O75164; hit rate 4.4% among 390,000; also: nearly all actives have a fitted effect of over 50% in size
TDP1 inh – TDP1 (human) enzyme inhibition; Q9NUW8; recombinant TDP1, AlphaScreen DNA substrate cleavage; Potency, µM (series often up to 130 µM), hits mostly inhibitors; hit rate 0.28% among 350,000; AID 485290; also: nearly all actives have a fitted effect of over 40% in size
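Recombinant human Tdp1 (E. coli-expressed, 1 nM final) preincubated with compounds 15 min at room temperature, then 5'-biotin/3'-phosphotyrosine-FITC DNA substrate (15 nM final) added for 5 min. AlphaScreen beads (10 ug/ml final) added 10 min; cleavage lowers signal.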
Sfp inh – inhibitors of Bacillus subtilis Sfp phosphopantetheinyl transferase; Q9F4F7; Biochemical Sfp PPTase activity, qHTS; Potency, µM, actives largely listed as inhibitors; hit rate 3.5% among 310,000; AID 1490;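 also: the enzyme is Sfp with the accession as filed and its product quenches rhodamine fluorescence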
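Step 1, compound plus 15 nM Sfp-PPTase, 15 min, room temperature. Step 2, add rhodamine-CoA (5 uM) and BHQ-2-YbbR (12.5 uM). Step 3, read 525/598 nm fluorescence at 0 and 30 min.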
BAZ2B inh – inhibitors of human BAZ2B bromodomain; hit rate 4.4% among 360,000; AID 504333; AlphaScreen BAZ2B-H3K14Ac peptide displacement; Potency, µM (series often up to 114 µM), actives largely listed as inhibitors; Q9UIF8; also: nearly all actives have a fitted effect of over 60% in size
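AlphaScreen displacement of biotin-H3(5-23)K14Ac peptide (50 nM final) from BAZ2B (50 nM final) in PBS pH 7.4, 0.01% Tween-20; complex preformed 30 min RT, then compounds (top 110 uM) 30 min RT, beads 20 min dark.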
HP1b binding inh – blocks HP1-beta chromodomain binding to methylated histone tails. Potency, µM (series often up to 114 µM), usual class: inhibitors. hit rate 0.56% among 390,000. P83916. AlphaScreen HP1-beta / biotin-H3K9me3 peptide binding. AID 540317; also: nearly all actives have a fitted effect of over 70% in size
Target sequence (P83916 whole entry, looked up): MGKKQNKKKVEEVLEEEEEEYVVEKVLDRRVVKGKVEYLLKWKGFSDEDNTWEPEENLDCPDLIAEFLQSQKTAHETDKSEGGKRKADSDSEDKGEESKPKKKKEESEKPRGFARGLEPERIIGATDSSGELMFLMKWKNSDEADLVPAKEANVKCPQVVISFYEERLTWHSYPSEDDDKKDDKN
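Compound inhibition of the preformed complex between 50 nM HP1-beta and 50 nM biotinylated H3K9me3 peptide was read by AlphaScreen. Buffer was PBS pH 7.4 with 0.01% Tween-20. Incubations ran 30 min at room temperature, with 10 ug/mL donor/acceptor beads.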
G9a block – G9a (human) methyltransferase inhibition; Q96KQ7; G9a H3K9 monomethylation, AlphaScreen, 2 h; Potency, µM (titrated, usually from 102 µM), hits mostly inhibitors; hit rate 8.8% among 350,000; AID 504332; also: nearly all actives have a fitted effect of over 75% in size
Target sequence (Q96KQ7 913-1193 limits assumed): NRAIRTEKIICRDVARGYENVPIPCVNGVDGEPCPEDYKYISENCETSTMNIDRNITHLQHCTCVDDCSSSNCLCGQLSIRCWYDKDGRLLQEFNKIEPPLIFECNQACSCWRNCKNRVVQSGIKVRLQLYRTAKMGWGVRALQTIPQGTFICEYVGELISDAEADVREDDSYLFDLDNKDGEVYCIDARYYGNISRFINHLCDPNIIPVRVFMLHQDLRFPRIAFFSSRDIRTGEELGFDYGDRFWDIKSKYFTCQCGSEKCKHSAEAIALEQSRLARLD
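Step 1: enzyme (final 20 nM) with compound, 15 min RT. Step 2: substrate peptide 500 nM and SAM 20 uM, 2 h RT. Step 3: anti-H3K9me1 antibody and AlphaScreen beads, 10 min, then plate read.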
Of the large screens only hits and unclear results are named; the others gave an inactive call. Shown are actives, neighbours in structure and some others; about 12% of the full set was active somewhere. Calls follow the shape of the dose curve; as a rule, active = well fitted curve in the direction sought with a large enough effect; inconclusive = small, poorly fitted or top-dose-only effect, or another doubt; inactive = no such curve, though single readings can be large; an effect the other way counts as inactive or inconclusive.

O=C(O)c1ccc(N/N=C/c2cc3cc4c(cc3nc2Cl)OCCO4)cc1	BAZ2B inh 79µM, G9a block inconclusive (no result: TDP1 inh)
CCSc1nnc(NC(=O)c2nc3nc(C)cc(C)n3n2)s1	JMJD2A Tudor inh 15.8µM, Sfp inh inconclusive
N#C/C(=C\c1ccc(N2CCCC2)c([N+](=O)[O-])c1)c1nc2ccccc2[nH]1	BAZ2B inh inconclusive (no result: G9a block)
Cc1cc(C)n(-c2c(C)[nH]c3ccccc23)n1	none
CC/C(=N\Nc1ccccc1[N+](=O)[O-])c1ccc(O)cc1	JMJD2A Tudor inh 14µM, Sfp inh inconclusive, BAZ2B inh 6.3µM, HP1b binding inh 13µM (no result: G9a block)
COc1cc(SC#N)ccc1N=Cc1c(C)[nH]n(-c2ccc(C)c(C)c2)c1=O	G9a block 10µM
COc1ccc(C2C(O)C(c3c[nH]c4ccccc34)=NN2C(=O)CCl)cc1 (stereo unspecified)	G9a block inconclusive
COc1ccc(NC(=O)COC(=O)c2ccc(-n3cnnn3)cc2)c([N+](=O)[O-])c1	none (no result: Sfp inh)
CC1=CC(C)=Nc2ccccc2N1	BAZ2B inh inconclusive, G9a block 40µM
Cc1ccc(O)c(N=Cc2cccs2)c1	none
O=c1[nH]c(CN2CCN(c3ccc([N+](=O)[O-])cc3)CC2)nc2ccsc12	JMJD2A Tudor inh inconclusive, BAZ2B inh inconclusive
O=C(Cc1ccccc1[N+](=O)[O-])N/N=C/c1cccnc1	G9a block inconclusive
CCOCC(=O)Nc1nnc(COC)s1	none
O=C(O)c1ccc(Cn2cnc3cccnc32)cc1	G9a block 40µM
COc1ccc(OC)c(C2C(C(=O)c3cc4ccccc4o3)=C(O)C(=O)N2c2cc(C)on2)c1 (stereo unspecified)	G9a block inconclusive
COc1ccc(N2CCN(C(=O)COC(=O)CNC(=O)c3ccc(Cl)cc3Cl)CC2)cc1	G9a block 44.7µM (no result: Sfp inh)
Cc1cc(C(=O)NCCc2ccc(Cl)cc2)c2c(C)nn(-c3cccc(F)c3)c2n1	none (no result: Sfp inh)
Cc1cc(C)cc(Nc2cc(=O)n(C3CCCCC3)c(=O)[nH]2)c1	none
COc1ccc(Cn2nnnc2C(c2ccccn2)N2CCN(c3cc(Cl)ccc3C)CC2)cc1 (stereo unspecified)	JMJD2A Tudor inh inconclusive, BAZ2B inh inconclusive, G9a block 22µM
COc1ccc(N2CCN(C(=O)c3ccc(NC(=O)c4nsc5ccccc45)cc3)CC2)cc1	JMJD2A Tudor inh inconclusive, BAZ2B inh inconclusive, G9a block 10µM (no result: Sfp inh)
Cc1cc(C)c2c(=O)[nH]c(SCC(=O)N(C)C)nc2n1	none
COc1ccc(C(=O)/C=C(/C)N(C)C)cc1	JMJD2A Tudor inh 40µM, G9a block 45µM
O=C(c1ccc2c(c1)OCCO2)N1CCCCC1	none
CCN1CCN(c2ccc(S(=O)(=O)N3CCCCC3)cc2NC(=O)COc2ccc(Cl)cc2)CC1	JMJD2A Tudor inh inconclusive, BAZ2B inh inconclusive, G9a block 5.01µM (no result: TDP1 inh, Sfp inh)
Cc1ccc(-n2c(SCC(=O)OC(C)C)nnc2-c2ccccn2)cc1	JMJD2A Tudor inh 50.1µM, BAZ2B inh 50.1µM
CCOc1ccccc1NC(=O)c1ccc(NC(=O)C2CCCO2)cc1 (stereo unspecified)	none
Cc1ccc(-n2nc(CO)c(C(=O)NC(C)c3ccccc3)n2)cc1C (stereo unspecified)	none (no result: Sfp inh)
COc1ccc(/C=C/C(=O)O)cc1S(=O)(=O)NCc1ccco1	G9a block inconclusive
COc1ccc(-c2cc(C(=O)NCc3ccco3)c3ccccc3n2)c(OC)c1	TDP1 inh 8.9µM, BAZ2B inh inconclusive (no result: G9a block)
C=CCN1C(=O)CN=C1Nc1cccc(C)c1	BAZ2B inh inconclusive, G9a block 35µM
C/C=C(\C)C(=O)NCCN1C2=NC[C@H](C(C)C)N2C[C@@H]1Cc1ccc(OC)cc1	BAZ2B inh inconclusive
COc1ccc(-c2csc(/C(C#N)=C\c3ccc(OC)c([N+](=O)[O-])c3)n2)cc1	none
Cc1nc2ccccc2c(=O)n1Cc1ccco1	none

Screens (PubChem)
